A selection: hits, their analogues and other compounds. The true share with any hit is near 1.5%.
CRFBP-R2 block: antagonists of CRF-binding protein/CRF-R2 receptor complex; HEK293 CRF-R2/CRF-BP, CRF-induced calcium fluorescence; inhibition, % at 11.8 µM; hit rate 0.59% among 350,000; AID 588475;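 active = inhibition of the ligand-induced calcium signal above about 50% at the single tested concentration, limit read from the data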
CRFBP-R2 agonist: CRF-BP/CRF-R2 complex agonism. HEK293 CRF-R2/CRF-BP, calcium dye fluorescence (FLIPR); percent of saturating CRF peptide response. activation, % at 13.2 µM. hit rate 0.46% among 350,000;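 active = activation of at least 50%, plus an integration ratio under a set limit after plate pattern correction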
NTR1 agonist: agonists of human neurotensin receptor NTR1; AID 493036; NTR1-U2OS beta-arrestin-GFP spot imaging, agonist mode; activation, % at 20 µM; hit rate 0.17% among 330,000;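 active = activation at or above 40% of the spot to cytoplasm intensity ratio, with at least 20 cells analyzed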
Target sequence (P30989 whole entry, looked up): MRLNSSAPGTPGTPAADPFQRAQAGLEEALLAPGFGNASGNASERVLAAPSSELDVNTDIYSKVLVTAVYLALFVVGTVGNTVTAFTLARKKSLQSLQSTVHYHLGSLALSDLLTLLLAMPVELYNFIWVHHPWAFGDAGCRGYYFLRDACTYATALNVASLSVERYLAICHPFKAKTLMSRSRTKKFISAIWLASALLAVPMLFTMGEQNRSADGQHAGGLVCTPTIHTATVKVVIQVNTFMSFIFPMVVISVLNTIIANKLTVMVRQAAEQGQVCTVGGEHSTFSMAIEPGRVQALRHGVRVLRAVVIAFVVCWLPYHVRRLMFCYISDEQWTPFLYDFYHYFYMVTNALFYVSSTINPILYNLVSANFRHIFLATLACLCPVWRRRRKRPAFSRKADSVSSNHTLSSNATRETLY
V-ATPase pHluor: regulators of yeast V-ATPase proton transport | AID 504577 | S. cerevisiae, pHLuorin cytosolic pH fluorescence | hit rate 0.37% among 350,000 | response, % at 10 µM; in the data active = response mostly above about 7.3%, no sharp cut-off; inactive = mostly below about 5.4%; note: actives read high
Each line names hits and unclear results; the compound was inactive in the other large screens.

CCCCOC1CC(c2ccc(OCc3ccc(OC)cc3)c(OC)c2)N(C)O1 (stereo unspecified)	CRFBP-R2 block 89
C=C(C)CN=CC1(C)CCC(C)=CO1 (stereo unspecified)	none (no result: NTR1 agonist)
Cc1ccccc1OCCCC(=O)Nc1ccc(S(=O)(=O)Nc2onc(C)c2C)cc1	none
CN(C)c1ccc(C(=O)NNC(=O)c2ccc(Cl)cc2)cc1	CRFBP-R2 block 67.6
CCCC(=O)N1CCc2cc(-c3nc(N)sc3C)ccc21	CRFBP-R2 block 51
O=C(O)c1ccc(NC2=C(Cl)C(=O)c3ccccc3C2=O)cc1	CRFBP-R2 block 101
Cc1ccc(S(=O)(=O)N2CCC(C)CC2)cc1[N+](=O)[O-]	none (no result: NTR1 agonist)
O=C(O)c1cc2c(ccc3ccccc32)oc1=O	none (no result: CRFBP-R2 block, CRFBP-R2 agonist)
CCn1c(=O)c([N+](=O)[O-])c(NCCc2ccccc2)c2ccccc21	V-ATPase pHluor 8.5
CN(CCOC(=O)C1c2ccccc2Oc2ccccc21)C(C)(C)C	CRFBP-R2 block 50.4
CC(C)(C)NC(=O)CN(C(=O)CCC(=O)Nc1nccs1)c1cccc(C(F)(F)F)c1	none
COc1ccccc1-n1c(=O)c(C#N)c(-c2ccc([N+](=O)[O-])cc2)c2cc(C(=O)c3cc(F)ccc3O)cnc21	none
O=C(O)CN1C(c2ccccc2O)Nc2ccc(Br)cc2C1c1ccccc1 (stereo unspecified)	CRFBP-R2 block 63
COc1ccc(C(C)NCCC(c2ccc(OC(C)C)cc2)c2ccccc2OC)cc1 (stereo unspecified)	NTR1 agonist 68
CCOc1ccc(NC(=O)CSc2ccc(-c3cccnc3)nn2)cc1	none
O=C(Nc1ccc(N2CCN(Cc3ccccc3F)CC2)cc1)c1ccccc1[N+](=O)[O-]	none
CCOC(=O)Nc1ccc(Oc2ccccc2)cc1	CRFBP-R2 block 57
COc1cc(/C=N/Nc2nc3ccccc3s2)cc([N+](=O)[O-])c1O	none
O=C(CNc1ccc(Br)cc1)c1ccc(Br)s1	none
O=C1C(Cl)=C(Nc2ccccc2)C(=O)c2ccccc21	CRFBP-R2 block 83 (no result: NTR1 agonist)
COC(=O)c1c(NC(=O)c2cccc(S(=O)(=O)N3CCN(C)CC3)c2)sc(C)c1C	none
N#CC1=C(N)SC(N)=C(C#N)C1CCc1ccccc1	CRFBP-R2 agonist 103
CCCC(C)c1nnc(NC(=O)C2CC(=O)N(CCc3ccc(F)cc3)C2)s1 (stereo unspecified)	none
COc1ccc(CN2CCOCCOCCOCC2)cc1	V-ATPase pHluor 14.5
Cc1nc(CNS(=O)(=O)c2ccc3ccccc3c2)cs1	CRFBP-R2 block 65
Cc1onc(-c2ccccc2)c1CNC(=O)CN1C(=O)c2ccccc2C1=O	CRFBP-R2 block 109
CC(CCc1ccco1)NC(=O)c1cccc2c1C(=O)N(C1CCCCC1)C2 (stereo unspecified)	CRFBP-R2 block 51
COc1ccc(Cc2nnc(NC(=O)Nc3ccc(C)cc3)s2)cc1OC	CRFBP-R2 block 83.5
COc1ccc(C2=NN(C(=O)CCC(=O)O)C(c3ccc(OC)c(OC)c3)C2)cc1 (stereo unspecified)	none
CN1CCOCCOc2ccccc2OCCOCC1	none
CCOc1ccccc1N1CC(C(=O)N(Cc2nnc(-c3ccccc3Cl)o2)C2CC2)CC1=O (stereo unspecified)	none
CC(C)(C)C1CCc2c(sc(NC(=O)C3CC=CCC3C(=O)O)c2C#N)C1 (stereo unspecified)	CRFBP-R2 block 61.4
COCCCNc1c2c3c(cccc3[nH]c1=O)C(=O)c1ccccc1-2	CRFBP-R2 agonist 204
O=C(CSc1ccc2nnc(-c3ccc(Cl)cc3)n2n1)N1CCCC1	V-ATPase pHluor 13.9
O=C(O)c1cc(C(=O)O)c(-c2ccccc2)c(C(=O)O)c1	none
CCCCCC(=O)N1C[C@H](O)[C@@H](n2cc(COC(=O)c3ccccc3)nn2)C[C@@H]1c1ccc(Cl)cc1	none (no result: NTR1 agonist)
O=C1/C(=C/c2ccc(N3CCCC3)cc2)NC(=S)N1C1CC1	CRFBP-R2 agonist 176.2
CCN1CCN(c2c(/C=C3\SC(=S)N(Cc4ccco4)C3=O)c(C)c(C#N)c(=O)n2C)CC1	CRFBP-R2 agonist 90.1
CC1CCCC(C)N1C(=O)COC(=O)c1ccccc1O (stereo unspecified)	none
Cn1c(COc2ccccc2)nnc1SCC(=O)c1cccc([N+](=O)[O-])c1	CRFBP-R2 block 59.3
Cc1cccc(N2CCN(S(=O)(=O)c3ccc4c(c3)C(C)(C)C(=O)N4C)CC2)c1C	none
O=C1S/C(=C\c2ccc(N3CCOCC3)o2)C(=O)N1Cc1ccc(F)cc1	none
CCS(=O)(=O)N1Cc2ccccc2CC1C(=O)N(C)Cc1ccc(OC)c(F)c1 (stereo unspecified)	V-ATPase pHluor 15
COc1ccc(/C=C(\NC(=O)c2ccco2)C(=O)NC(Cc2ccccc2)C(=O)O)cc1 (stereo unspecified)	none
CCOc1cc(CNc2ccccc2SC)ccc1O	none (no result: CRFBP-R2 block, CRFBP-R2 agonist, V-ATPase pHluor)
O=C(COc1ccc(C(=O)NCC2CCCO2)cc1)Nc1cccc(C(F)(F)F)c1 (stereo unspecified)	none

Source: PubChem BioAssay (several laboratories)
